How the values were obtained:
[1] = molecular target: T1, Inhibitor of nuclear factor kappa-B kinase subunit epsilon (Homo sapiens) (UniProt Q14164); details: at 1 µM;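 also: reported values are averaged percent inhibition figures against human IKKε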
T1 sequence (whole entry): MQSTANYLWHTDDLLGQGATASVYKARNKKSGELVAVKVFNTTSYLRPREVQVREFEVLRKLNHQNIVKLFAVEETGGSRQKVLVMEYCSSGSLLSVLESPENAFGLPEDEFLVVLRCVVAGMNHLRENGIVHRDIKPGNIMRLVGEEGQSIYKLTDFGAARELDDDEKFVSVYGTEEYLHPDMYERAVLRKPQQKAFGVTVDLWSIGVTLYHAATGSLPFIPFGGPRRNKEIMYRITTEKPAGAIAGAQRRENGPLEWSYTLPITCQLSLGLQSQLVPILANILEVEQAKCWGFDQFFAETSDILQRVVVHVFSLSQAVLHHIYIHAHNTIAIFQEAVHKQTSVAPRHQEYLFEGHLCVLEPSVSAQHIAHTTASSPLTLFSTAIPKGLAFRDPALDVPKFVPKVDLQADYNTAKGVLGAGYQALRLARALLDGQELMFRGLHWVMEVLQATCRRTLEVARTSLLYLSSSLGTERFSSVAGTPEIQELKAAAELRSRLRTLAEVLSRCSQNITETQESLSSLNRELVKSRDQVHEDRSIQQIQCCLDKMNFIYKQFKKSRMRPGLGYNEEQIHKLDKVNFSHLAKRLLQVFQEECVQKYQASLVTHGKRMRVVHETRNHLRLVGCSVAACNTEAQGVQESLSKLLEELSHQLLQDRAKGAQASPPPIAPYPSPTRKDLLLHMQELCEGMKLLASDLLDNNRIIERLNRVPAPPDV

[2] = molecular target: T2, Serine/threonine-protein kinase Nek1 (Homo sapiens) (UniProt Q96PY6); details: at 0.1 µM
T2 sequence (whole entry): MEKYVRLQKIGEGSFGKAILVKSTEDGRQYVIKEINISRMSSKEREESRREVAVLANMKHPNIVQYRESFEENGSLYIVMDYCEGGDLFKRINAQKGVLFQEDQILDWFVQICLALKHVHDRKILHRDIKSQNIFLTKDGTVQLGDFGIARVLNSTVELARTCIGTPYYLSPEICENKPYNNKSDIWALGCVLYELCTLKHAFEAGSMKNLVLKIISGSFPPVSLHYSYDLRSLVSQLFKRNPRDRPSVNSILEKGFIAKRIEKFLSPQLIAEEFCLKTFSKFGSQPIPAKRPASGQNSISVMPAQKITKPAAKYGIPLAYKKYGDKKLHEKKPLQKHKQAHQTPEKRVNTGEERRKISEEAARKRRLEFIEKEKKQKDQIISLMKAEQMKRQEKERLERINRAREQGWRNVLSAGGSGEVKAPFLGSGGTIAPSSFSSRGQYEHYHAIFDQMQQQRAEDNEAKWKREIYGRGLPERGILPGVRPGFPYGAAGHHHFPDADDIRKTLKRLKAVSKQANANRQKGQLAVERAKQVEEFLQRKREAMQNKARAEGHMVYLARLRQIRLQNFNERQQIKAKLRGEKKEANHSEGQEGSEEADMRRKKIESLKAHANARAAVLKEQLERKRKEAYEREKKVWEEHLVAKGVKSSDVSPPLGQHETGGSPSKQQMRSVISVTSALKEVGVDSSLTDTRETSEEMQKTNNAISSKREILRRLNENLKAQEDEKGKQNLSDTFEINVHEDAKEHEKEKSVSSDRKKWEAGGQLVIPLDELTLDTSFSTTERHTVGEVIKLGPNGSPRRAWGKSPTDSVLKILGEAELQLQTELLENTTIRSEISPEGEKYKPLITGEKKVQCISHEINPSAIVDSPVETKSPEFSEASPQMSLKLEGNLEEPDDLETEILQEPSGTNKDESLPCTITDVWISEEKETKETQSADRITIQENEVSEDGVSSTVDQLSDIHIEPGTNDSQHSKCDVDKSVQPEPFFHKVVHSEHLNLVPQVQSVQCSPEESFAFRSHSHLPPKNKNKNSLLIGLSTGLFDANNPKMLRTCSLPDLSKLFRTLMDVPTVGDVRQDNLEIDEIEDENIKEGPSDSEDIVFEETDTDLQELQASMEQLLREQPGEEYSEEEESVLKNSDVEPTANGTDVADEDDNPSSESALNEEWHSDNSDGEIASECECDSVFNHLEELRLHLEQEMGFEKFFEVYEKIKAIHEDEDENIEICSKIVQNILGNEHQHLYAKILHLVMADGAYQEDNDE

[3] = molecular target: T2, Serine/threonine-protein kinase Nek1 (Homo sapiens); details: at 1 µM
[4] = molecular target: T3, Serine/threonine-protein kinase Nek2 (Homo sapiens) (UniProt P51955); details: at 0.1 µM
T3 sequence (whole entry): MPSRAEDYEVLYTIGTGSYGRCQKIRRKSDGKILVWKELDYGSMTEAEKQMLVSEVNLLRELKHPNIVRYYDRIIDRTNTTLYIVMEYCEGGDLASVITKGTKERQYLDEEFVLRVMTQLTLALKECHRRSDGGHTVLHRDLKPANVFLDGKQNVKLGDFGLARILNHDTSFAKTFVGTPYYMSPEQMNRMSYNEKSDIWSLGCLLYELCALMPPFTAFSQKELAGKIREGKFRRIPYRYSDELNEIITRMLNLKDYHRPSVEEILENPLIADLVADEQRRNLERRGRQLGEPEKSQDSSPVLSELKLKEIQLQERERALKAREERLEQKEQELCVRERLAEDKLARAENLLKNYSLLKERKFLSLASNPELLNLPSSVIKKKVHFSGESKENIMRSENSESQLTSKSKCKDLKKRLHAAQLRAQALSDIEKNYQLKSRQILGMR

[5] = molecular target: T3, Serine/threonine-protein kinase Nek2 (Homo sapiens); details: at 1 µM
[6] = molecular target: Serine/threonine-protein kinase Nek6 (Homo sapiens) (UniProt Q9HC98); details: at 0.1 µM
Serine/threonine-protein kinase Nek6 (Homo sapiens), sequence (Q9HC98 whole entry): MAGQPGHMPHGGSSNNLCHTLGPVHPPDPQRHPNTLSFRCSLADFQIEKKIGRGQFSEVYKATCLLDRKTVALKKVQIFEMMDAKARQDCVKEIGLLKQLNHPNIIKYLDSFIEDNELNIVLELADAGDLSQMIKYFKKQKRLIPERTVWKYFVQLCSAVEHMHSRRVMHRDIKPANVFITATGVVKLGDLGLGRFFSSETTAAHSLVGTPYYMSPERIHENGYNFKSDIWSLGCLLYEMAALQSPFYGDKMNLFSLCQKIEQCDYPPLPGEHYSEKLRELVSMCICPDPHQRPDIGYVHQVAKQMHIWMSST

[7] = molecular target: Serine/threonine-protein kinase Nek6 (Homo sapiens) (UniProt Q9HC98); details: at 1 µM
[8] = molecular target: Serine/threonine-protein kinase Nek7 (Homo sapiens) (UniProt Q8TDX7); details: at 0.1 µM
Serine/threonine-protein kinase Nek7 (Homo sapiens), sequence (Q8TDX7 whole entry, looked up): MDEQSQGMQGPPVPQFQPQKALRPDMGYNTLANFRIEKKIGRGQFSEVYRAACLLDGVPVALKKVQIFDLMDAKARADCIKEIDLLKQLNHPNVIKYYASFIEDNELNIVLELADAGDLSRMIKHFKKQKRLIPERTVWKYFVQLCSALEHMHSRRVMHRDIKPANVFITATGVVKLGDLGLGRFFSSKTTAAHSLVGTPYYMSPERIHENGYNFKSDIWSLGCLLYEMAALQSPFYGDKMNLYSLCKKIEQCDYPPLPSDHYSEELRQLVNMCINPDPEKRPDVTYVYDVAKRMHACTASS

[9] = molecular target: Serine/threonine-protein kinase Nek7 (Homo sapiens) (UniProt Q8TDX7); details: at 1 µM
[10] = molecular target: T4, Serine/threonine-protein kinase Nek9 (Homo sapiens) (UniProt Q8TD19); details: at 0.1 µM
T4 sequence (whole entry): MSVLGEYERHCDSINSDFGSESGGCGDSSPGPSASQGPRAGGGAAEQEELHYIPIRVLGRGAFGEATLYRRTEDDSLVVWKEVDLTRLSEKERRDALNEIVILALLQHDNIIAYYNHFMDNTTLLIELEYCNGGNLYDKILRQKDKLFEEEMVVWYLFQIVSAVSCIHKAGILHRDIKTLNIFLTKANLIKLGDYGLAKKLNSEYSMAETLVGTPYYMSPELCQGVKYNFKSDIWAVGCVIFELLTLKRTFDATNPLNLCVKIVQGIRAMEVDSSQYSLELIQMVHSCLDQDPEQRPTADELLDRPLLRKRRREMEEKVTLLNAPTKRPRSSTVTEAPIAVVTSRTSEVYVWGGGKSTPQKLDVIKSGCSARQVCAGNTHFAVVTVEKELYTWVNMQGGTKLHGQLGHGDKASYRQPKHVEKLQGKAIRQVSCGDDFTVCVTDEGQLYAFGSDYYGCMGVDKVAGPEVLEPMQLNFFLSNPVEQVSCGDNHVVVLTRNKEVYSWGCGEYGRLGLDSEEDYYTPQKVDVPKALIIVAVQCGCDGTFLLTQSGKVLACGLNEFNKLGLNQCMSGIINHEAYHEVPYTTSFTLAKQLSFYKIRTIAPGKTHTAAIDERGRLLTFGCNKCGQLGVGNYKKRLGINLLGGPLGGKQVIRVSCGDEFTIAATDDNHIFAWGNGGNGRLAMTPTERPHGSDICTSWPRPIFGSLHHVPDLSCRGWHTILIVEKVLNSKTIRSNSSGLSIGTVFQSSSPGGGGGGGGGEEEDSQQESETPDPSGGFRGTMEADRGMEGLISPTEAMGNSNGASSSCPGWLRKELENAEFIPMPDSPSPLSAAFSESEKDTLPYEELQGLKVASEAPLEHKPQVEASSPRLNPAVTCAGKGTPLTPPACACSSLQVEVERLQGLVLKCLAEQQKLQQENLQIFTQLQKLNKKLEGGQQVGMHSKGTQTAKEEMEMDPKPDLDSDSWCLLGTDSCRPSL

[11] = molecular target: T4, Serine/threonine-protein kinase Nek9 (Homo sapiens); details: at 1 µM
[12] = molecular target: Serine/threonine-protein kinase PLK1 (Homo sapiens) (UniProt P53350); details: at 0.1 µM
Serine/threonine-protein kinase PLK1 (Homo sapiens), sequence (P53350 whole entry): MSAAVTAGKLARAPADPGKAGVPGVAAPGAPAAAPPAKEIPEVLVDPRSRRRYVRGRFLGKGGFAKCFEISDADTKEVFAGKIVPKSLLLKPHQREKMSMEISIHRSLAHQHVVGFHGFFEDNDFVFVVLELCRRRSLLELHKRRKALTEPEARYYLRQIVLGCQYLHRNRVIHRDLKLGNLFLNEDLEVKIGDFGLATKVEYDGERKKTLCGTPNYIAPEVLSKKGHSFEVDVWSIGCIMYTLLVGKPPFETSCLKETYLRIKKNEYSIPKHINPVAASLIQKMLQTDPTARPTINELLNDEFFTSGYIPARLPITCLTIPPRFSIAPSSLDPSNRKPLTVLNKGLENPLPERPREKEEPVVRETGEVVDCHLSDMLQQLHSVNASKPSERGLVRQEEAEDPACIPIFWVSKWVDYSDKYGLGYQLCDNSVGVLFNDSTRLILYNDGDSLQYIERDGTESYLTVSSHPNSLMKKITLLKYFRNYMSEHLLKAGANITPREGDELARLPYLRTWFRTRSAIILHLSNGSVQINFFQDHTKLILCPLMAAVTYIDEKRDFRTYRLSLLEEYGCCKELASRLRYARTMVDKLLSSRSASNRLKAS

[13] = molecular target: Serine/threonine-protein kinase PLK1 (Homo sapiens) (UniProt P53350); details: at 1 µM
[14] = molecular target: T5, Dual specificity protein kinase TTK (Homo sapiens) (UniProt P33981); details: at 0.1 µM
T5 sequence (whole entry): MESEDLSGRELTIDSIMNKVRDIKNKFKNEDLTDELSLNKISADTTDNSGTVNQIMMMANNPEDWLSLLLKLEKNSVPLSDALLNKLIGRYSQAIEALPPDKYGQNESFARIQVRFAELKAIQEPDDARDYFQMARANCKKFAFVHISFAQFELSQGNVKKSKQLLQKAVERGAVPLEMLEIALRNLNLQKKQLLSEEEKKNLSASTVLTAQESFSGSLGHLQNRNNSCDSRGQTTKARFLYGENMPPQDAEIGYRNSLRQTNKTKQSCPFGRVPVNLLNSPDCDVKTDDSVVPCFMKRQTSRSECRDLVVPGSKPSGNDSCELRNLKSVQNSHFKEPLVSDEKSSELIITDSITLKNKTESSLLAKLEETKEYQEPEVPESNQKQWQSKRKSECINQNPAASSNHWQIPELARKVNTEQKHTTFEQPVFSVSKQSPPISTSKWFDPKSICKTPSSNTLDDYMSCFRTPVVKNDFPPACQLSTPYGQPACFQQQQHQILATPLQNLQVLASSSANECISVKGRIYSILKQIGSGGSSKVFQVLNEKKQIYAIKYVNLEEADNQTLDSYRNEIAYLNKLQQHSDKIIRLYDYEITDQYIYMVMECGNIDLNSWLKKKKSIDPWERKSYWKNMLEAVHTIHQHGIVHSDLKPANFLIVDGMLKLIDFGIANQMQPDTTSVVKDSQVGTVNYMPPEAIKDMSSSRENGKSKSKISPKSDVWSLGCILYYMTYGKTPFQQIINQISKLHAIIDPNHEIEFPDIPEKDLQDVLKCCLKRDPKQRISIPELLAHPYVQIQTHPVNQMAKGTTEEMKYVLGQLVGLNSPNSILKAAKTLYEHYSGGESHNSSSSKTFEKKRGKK

[15] = system: T6, Receptor-type tyrosine-protein kinase FLT3 (Homo sapiens), P36888 [D835Y]; details: at 1 µM
T6 sequence (whole entry): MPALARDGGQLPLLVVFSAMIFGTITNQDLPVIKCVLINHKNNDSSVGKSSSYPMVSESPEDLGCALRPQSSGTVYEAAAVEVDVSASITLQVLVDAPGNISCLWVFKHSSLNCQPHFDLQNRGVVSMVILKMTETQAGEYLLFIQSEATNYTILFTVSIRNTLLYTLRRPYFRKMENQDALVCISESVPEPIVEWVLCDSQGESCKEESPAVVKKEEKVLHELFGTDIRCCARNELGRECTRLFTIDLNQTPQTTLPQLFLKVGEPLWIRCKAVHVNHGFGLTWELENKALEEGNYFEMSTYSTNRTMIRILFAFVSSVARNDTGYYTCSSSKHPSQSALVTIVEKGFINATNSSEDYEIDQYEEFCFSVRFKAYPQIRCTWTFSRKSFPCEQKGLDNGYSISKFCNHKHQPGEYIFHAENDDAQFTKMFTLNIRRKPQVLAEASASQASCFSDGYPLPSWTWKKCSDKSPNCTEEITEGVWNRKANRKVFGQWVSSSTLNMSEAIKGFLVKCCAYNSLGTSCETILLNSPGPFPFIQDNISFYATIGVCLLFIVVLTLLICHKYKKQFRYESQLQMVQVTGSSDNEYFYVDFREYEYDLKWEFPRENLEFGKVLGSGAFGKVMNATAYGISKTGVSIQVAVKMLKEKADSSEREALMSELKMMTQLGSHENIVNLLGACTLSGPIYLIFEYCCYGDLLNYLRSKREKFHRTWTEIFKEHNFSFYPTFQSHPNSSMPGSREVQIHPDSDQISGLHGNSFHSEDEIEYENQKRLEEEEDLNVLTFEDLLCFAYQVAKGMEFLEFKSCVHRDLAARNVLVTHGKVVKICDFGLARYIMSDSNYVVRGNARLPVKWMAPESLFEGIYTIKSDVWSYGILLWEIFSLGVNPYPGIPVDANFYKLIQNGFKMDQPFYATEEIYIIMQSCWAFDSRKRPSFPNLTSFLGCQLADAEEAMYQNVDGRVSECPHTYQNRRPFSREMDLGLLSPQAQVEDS

[16] = molecular target: Vascular endothelial growth factor receptor 3 (Homo sapiens) (UniProt P35916); details: at 0.1 µM
Vascular endothelial growth factor receptor 3 (Homo sapiens), sequence (P35916 whole entry): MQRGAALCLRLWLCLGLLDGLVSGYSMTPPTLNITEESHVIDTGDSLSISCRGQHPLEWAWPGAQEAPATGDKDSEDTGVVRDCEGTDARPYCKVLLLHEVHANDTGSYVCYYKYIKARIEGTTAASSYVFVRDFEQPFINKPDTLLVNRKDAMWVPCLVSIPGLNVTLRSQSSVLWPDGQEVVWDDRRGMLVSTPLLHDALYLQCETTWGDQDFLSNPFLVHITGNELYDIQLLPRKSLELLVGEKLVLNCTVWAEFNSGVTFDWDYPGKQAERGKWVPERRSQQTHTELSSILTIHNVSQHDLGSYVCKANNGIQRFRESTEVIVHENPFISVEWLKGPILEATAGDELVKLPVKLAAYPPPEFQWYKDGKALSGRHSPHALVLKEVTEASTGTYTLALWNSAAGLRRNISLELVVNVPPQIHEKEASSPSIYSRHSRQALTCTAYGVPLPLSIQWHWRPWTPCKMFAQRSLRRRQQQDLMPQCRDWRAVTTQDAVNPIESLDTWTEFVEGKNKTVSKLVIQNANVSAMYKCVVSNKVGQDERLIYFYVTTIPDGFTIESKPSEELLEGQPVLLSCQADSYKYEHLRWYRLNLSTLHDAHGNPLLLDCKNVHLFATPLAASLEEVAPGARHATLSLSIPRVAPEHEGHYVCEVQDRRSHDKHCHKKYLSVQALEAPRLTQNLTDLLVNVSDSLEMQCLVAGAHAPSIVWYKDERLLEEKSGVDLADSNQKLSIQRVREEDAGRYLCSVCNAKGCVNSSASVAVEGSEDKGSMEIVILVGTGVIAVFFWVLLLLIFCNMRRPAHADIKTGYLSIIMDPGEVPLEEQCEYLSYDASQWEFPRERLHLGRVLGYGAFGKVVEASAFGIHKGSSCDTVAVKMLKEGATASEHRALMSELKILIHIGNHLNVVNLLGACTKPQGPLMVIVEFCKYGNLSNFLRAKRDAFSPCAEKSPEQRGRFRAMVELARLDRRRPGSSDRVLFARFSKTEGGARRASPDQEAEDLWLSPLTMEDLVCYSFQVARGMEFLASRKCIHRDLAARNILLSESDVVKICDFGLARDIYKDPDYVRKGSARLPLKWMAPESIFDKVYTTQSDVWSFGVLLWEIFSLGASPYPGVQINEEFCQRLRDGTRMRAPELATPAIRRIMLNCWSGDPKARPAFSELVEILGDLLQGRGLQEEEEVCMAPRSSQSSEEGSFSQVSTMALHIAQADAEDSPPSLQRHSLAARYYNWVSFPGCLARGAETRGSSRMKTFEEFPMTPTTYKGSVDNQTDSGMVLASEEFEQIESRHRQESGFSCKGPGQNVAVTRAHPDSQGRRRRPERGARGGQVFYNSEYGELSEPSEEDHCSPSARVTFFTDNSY

[17] = molecular target: Vascular endothelial growth factor receptor 3 (Homo sapiens) (UniProt P35916); details: at 1 µM
[18] = molecular target: Macrophage colony-stimulating factor 1 receptor (Homo sapiens) (UniProt P07333); details: at 0.1 µM
Macrophage colony-stimulating factor 1 receptor (Homo sapiens), sequence (P07333 whole entry): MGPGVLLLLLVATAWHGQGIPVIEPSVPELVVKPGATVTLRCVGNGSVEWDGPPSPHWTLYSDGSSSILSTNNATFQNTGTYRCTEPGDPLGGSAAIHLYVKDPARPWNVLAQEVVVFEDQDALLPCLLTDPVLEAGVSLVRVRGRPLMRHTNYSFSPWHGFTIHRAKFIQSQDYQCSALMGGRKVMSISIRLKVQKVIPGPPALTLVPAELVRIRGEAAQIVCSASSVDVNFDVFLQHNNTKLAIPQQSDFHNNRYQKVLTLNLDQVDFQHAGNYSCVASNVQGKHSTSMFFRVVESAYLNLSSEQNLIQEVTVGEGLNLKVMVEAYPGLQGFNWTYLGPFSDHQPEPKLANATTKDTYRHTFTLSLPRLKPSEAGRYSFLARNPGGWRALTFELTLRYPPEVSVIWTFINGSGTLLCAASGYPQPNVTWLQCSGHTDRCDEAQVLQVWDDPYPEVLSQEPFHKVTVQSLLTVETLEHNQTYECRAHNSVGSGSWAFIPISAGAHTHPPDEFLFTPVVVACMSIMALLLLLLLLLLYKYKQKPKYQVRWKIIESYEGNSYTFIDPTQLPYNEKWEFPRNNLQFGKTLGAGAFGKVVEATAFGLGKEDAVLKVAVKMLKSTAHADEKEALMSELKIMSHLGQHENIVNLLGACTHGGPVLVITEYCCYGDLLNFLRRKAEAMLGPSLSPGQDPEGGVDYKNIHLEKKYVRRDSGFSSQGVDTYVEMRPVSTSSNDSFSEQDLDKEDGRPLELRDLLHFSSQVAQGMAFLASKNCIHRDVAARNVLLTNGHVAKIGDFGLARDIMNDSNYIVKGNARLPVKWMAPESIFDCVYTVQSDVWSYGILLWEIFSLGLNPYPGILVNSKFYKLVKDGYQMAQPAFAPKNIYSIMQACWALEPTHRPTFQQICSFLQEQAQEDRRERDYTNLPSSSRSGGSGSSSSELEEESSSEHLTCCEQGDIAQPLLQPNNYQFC

[19] = molecular target: Macrophage colony-stimulating factor 1 receptor (Homo sapiens) (UniProt P07333); details: at 1 µM
[20] = molecular target: Tyrosine-protein kinase Fyn (Homo sapiens) (UniProt P06241); details: at 0.1 µM
Tyrosine-protein kinase Fyn (Homo sapiens), sequence (P06241 2-537 limits assumed): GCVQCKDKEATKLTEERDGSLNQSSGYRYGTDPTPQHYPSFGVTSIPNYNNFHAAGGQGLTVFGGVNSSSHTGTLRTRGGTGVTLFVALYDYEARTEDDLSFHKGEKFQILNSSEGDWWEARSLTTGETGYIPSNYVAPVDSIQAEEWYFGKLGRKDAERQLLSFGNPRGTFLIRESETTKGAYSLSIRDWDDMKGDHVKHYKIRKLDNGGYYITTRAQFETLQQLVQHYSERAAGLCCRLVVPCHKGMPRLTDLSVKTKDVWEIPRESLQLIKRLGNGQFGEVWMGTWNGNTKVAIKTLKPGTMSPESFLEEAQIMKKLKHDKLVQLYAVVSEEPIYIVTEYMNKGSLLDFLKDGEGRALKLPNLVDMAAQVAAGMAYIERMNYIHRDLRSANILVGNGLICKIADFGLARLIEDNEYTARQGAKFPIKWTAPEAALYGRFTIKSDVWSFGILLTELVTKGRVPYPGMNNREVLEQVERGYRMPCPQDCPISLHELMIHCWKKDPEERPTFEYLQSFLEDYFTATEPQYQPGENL

Row | Compound | inhibition [1] [%] | inhibition [2] [%] | inhibition [3] [%] | inhibition [4] [%] | inhibition [5] [%] | inhibition [6] [%] | inhibition [7] [%] | inhibition [8] [%] | inhibition [9] [%] | inhibition [10] [%] | inhibition [11] [%] | inhibition [12] [%] | inhibition [13] [%] | inhibition [14] [%] | inhibition [15] [%] | inhibition [16] [%] | inhibition [17] [%] | inhibition [18] [%] | inhibition [19] [%] | inhibition [20] [%]
1 | Cc1cccc2c1NC(=O)/C2=N\Nc1ccc(S(N)(=O)=O)cc1 | 3.85 | 1 | 3.8 | 2.64 | 2.64 | 2.04 | 1.65 | 2.43 | 2.36 | 4.06 | 3.99 | 0.77 | 2.15 | 1.78 | 10.5 | 3.59 | -0.85 | 2.22 | 7.87 | 2.11
2 | CS(=O)(=O)CCNCc1coc(-c2ccc3ncnc(Nc4ccc(OCc5ccccc5)cc4)c3c2)c1 | 4.57 | 2.15 | 3.07 | 4.2 | 2.21 | 1.54 | 2.23 | 2.37 | 3.98 | 8.97 | 15.4 | 4.26 | 5.02 | 5.49 | 4.15 | 4.45 | 2.92 | 0.22 | 7.42 | 1.47

— ChEMBL document CHEMBL1961873, “Compounds: GSK PKIS; Assays: Nanosyn kinase panel” (2012)
